The target in assay [1] is D(1A) dopamine receptor (Homo sapiens) (UniProt P21728). Put plainly: HTS Assay for Allosteric Agonists of the Human D1 Dopamine Receptor: Primary Screen for Agonists (AID 488981). Also: 0% is about no effect. In outline:
(§1)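 Tetracycline-induced HEK293 T-REx cells force-coupled to calcium signalling were incubated overnight at 30 C and dye-loaded at room temperature. Calcium flux over 180 s after compound addition flagged agonists; a further 180 s read after EC20 dopamine flagged potentiators.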

For assay [2] the target is unchanged. In words: HTS Assay for Allosteric Agonists of the Human D1 Dopamine Receptor: Primary Screen for Potentiators (AID 488982). Also: potency is read from the fitted curve at half-maximal effect. Summed up:
as §1

The nature of assay [3]: Validation screen for small molecules that induce genotoxicity in human embryonic kidney (HEK293T) cells expressing luciferase-tagged ELG1 (AID 493106). Also: 0% is about no effect. Summed up: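 Luminescence from an ELG1-luciferase fusion serves as the read-out, rising when genetic stress elevates ELG1 protein. HEK293T reporter cells (2,000 per well) received 23 nL compound, incubated 16 hr at 37 °C, then ONE-Glo for 30 min at room temperature.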

For assay [4], the target named is ATPase family AAA domain-containing protein 5 (Homo sapiens) (UniProt Q96QE3). Put plainly: Validation screen for small molecules that inhibit ELG1-dependent DNA repair in human embryonic kidney (HEK293T) cells expressing luciferase-tagged ELG1 (AID 493107). Also: nearly all actives have a fitted effect of over 70% in size. Also: potency is read from the fitted curve at half-maximal effect. In outline:
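Luminescence from ONE-Glo, developed 30 min at room temperature, served as read-out of ELG1-luciferase levels. Beforehand, reporter HEK293T cells received 5-fluorouridine plus test compound for 16 hr at 37 °C.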

The target in assay [5] is Thyrotropin-releasing hormone receptor (Homo sapiens) (UniProt P34981). Put plainly: qHTS for Small Molecule Agonists and Allosteric Enhancers of Human TRH Receptor: Validation Screen for Agonists (AID 493127;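 active = calcium activation more than 3 SD above the typical response in the agonist read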;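 also: intracellular calcium rise by fluo-8 fluorescence before TRH EC20 addition; 0% is about no effect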). The note with it: TRH receptor agonist cell assay; at 2 µM; stronger effect = higher value. In outline: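 Cells 2000/well, 10% FCS, 18 h 33.5C/5% CO2 → fluo-8 Ca dye, RT 30 min–1.5 h → FDSS baseline 10 × 1 s → compound added → 230 cycles (1 s/cycle) agonist mode. TRH controls.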
Chain of Thyrotropin-releasing hormone receptor (Homo sapiens) (P34981 whole entry, looked up): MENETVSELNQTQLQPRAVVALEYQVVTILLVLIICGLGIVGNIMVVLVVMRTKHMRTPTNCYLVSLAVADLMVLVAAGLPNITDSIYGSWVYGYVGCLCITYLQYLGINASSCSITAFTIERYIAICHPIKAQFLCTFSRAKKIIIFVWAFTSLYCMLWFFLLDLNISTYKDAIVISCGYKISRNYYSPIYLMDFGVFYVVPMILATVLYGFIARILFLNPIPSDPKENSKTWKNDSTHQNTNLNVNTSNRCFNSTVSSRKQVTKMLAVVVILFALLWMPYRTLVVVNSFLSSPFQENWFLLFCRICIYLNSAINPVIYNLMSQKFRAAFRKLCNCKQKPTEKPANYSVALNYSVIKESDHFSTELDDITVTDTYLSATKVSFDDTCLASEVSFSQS
(In general: In qHTS, concentration-response curves come from the screen itself.)

Assay [6] is described as follows: qHTS for Inhibitors of Cell Surface uPA Generation: Validation Assay (AID 493164). Also: 0% is about no effect. Summed up:
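RAW 264.7 cells (4000/well) were plated overnight, then exposed for 18 h at 37 C, 5% CO2 to compounds in a 7-point 1:5 titration (2.45 nM–38.3 uM final). Intracellular ATP was read by ATP-Lite luminescence.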

In assay [7] the target is D(1A) dopamine receptor (Homo sapiens) (UniProt P21728). In words: HTS Assay for Allosteric Agonists of the Human D1 Dopamine Receptor: Primary Screen for Antagonists (AID 488983).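 Also: calcium flux response to an EC80 dopamine challenge measured with no-wash dye; nearly all actives have a fitted effect of over 65% in size.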 Also: potency is read from the fitted curve at half-maximal effect. In outline: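 Cells are induced with tetracycline and incubated overnight at 30 C, then loaded with calcium dye for 30 to 90 minutes at room temperature. Compound addition is followed by a 180 s read, then an EC80 dopamine addition and another 180 s read.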
Chain of D(1A) dopamine receptor (Homo sapiens) (P21728 whole entry, looked up): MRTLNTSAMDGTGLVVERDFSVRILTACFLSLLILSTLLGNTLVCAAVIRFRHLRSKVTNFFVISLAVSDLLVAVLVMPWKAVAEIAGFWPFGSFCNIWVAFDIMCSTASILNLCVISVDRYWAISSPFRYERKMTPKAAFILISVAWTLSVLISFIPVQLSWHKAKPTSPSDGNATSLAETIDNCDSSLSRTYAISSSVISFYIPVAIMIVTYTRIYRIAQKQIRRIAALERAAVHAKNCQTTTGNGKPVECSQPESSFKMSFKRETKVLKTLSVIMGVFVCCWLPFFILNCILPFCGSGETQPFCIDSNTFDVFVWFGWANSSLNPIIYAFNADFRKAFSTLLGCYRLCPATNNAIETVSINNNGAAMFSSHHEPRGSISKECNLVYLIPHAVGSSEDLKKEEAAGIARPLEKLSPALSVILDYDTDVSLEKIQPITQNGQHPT

Assay [8] in a line: Nrf2 qHTS screen for inhibitors: Validation (AID 493153; active = well fitted inhibition curve with a large enough effect in the main read-out, with a control signal flat, not every such curve was filed as active; also: potency is read from the fitted curve at half-maximal effect). The note with it: Potency: luciferase luminescence; viability change: measured here: cytotoxicity max response. In outline: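 Luminescence from an ARE-firefly luciferase reporter in A549 cells gives Nrf2 inhibition; an earlier CellTiter-Fluor fluorescent read flags cytotoxicity. Cells in 5% FBS OPTI-MEM received compound dilution series for 18-24 h at 37°C.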

For assay [9], the target named is Tyrosyl-DNA phosphodiesterase 1 (Homo sapiens) (UniProt Q9NUW8). Put plainly: Confirmation Assay for Inhibitors of Tyrosyl-DNA Phosphodiesterase (TDP1) (AID 489007). Also: potency is read from the fitted curve at half-maximal effect; nearly all actives have a fitted effect of over 40% in size. Conditions: recombinant human TDP1 enzymatic activity, dose-response. Summed up:
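Tdp1 1 nM + cpd, 15 min RT; add biotin/phosphotyrosine-FITC oligo 15 nM, 5 min RT; add AS donor/acceptor beads 10 ug/ml, 10 min RT; read AlphaScreen. No-enzyme wells = max signal.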

The target in assay [10] is ATP-dependent 6-phosphofructokinase (Trypanosoma brucei brucei) (UniProt O15648). In words: qHTS Assay to Find Inhibitors of T. brucei phosphofructokinase: hit validation (AID 492961). Also: potency is read from the fitted curve at half-maximal effect. Summed up: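 PFK 1.25 nM, F6P 0.5 mM, ATP 0.1 mM, MgCl2 5 mM, 0.1 M TEA pH 8.0, Tween20 0.01%, BSA 0.1%; 45 min RT. ADP-Glo two-step detection, luminescence. qHTS titration; curve fitting with curve-class categorization.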
Chain of ATP-dependent 6-phosphofructokinase (Trypanosoma brucei brucei) (O15648 whole entry, looked up): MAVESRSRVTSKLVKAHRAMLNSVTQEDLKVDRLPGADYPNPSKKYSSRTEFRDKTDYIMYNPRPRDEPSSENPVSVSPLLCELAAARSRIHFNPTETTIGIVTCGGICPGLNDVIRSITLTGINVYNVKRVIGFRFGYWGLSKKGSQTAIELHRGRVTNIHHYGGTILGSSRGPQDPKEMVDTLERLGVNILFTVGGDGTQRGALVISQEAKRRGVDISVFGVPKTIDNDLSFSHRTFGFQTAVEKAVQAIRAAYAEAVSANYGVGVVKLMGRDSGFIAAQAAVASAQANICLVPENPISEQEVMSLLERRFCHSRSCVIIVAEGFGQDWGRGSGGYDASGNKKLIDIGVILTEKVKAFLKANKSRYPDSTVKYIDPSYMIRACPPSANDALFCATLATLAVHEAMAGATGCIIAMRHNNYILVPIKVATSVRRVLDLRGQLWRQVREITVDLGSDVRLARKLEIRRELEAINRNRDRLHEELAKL

Results filed as inconclusive are left out. Calls of active or inactive are those of the source. Unless noted, calls follow the shape of the dose curve; as a rule, active = well fitted curve in the direction sought with a large enough effect; inconclusive = small, poorly fitted or top-dose-only effect, or another doubt; inactive = no such curve, though single readings can be large; an effect the other way counts as inactive or inconclusive.

Chain of ATPase family AAA domain-containing protein 5 (Homo sapiens) (Q96QE3 whole entry, looked up, the tested form may be a part): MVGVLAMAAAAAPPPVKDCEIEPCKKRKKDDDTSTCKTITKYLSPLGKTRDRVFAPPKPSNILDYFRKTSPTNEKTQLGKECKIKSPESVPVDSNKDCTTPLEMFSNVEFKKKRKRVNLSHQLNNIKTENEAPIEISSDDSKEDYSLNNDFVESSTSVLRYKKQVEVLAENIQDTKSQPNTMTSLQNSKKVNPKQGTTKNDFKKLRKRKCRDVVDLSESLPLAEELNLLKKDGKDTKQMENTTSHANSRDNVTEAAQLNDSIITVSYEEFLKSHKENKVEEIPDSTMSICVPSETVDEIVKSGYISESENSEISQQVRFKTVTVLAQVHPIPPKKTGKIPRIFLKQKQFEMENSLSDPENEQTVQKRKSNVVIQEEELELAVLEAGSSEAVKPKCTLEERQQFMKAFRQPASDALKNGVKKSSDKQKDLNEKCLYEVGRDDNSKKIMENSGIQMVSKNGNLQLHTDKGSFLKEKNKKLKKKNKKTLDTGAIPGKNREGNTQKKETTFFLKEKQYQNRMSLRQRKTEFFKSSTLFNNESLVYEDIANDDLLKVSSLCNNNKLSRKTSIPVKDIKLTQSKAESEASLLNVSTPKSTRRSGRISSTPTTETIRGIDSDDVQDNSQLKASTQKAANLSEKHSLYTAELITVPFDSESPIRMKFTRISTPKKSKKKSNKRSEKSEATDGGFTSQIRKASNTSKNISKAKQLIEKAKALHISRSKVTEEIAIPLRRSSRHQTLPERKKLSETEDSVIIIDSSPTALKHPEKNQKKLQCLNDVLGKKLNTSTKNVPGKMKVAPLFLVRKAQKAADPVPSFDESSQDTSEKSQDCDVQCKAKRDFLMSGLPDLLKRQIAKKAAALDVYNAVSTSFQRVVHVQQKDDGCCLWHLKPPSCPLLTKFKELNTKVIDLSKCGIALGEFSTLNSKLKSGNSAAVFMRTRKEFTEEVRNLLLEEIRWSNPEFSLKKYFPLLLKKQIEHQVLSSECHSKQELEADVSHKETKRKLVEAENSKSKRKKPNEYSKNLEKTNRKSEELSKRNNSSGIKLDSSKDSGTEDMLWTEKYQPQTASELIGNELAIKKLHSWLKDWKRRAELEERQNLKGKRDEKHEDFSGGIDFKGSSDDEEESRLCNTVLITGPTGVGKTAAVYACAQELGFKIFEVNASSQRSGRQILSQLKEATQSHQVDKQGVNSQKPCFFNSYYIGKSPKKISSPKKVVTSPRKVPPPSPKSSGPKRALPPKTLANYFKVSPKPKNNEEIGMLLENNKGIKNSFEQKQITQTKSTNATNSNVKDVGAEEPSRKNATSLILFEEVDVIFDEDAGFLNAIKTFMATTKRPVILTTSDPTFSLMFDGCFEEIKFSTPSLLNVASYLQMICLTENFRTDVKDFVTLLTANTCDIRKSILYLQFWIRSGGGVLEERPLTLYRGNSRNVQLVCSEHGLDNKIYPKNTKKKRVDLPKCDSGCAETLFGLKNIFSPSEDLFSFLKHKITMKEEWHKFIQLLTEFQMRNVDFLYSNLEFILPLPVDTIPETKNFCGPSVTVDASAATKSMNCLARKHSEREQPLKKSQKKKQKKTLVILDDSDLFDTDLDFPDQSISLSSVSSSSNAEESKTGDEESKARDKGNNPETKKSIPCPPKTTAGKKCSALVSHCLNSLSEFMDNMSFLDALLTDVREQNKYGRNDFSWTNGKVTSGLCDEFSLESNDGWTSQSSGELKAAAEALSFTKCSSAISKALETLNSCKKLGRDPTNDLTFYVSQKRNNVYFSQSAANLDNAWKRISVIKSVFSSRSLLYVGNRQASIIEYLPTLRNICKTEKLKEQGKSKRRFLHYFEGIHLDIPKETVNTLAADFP
Chain of Tyrosyl-DNA phosphodiesterase 1 (Homo sapiens) (Q9NUW8 whole entry, looked up): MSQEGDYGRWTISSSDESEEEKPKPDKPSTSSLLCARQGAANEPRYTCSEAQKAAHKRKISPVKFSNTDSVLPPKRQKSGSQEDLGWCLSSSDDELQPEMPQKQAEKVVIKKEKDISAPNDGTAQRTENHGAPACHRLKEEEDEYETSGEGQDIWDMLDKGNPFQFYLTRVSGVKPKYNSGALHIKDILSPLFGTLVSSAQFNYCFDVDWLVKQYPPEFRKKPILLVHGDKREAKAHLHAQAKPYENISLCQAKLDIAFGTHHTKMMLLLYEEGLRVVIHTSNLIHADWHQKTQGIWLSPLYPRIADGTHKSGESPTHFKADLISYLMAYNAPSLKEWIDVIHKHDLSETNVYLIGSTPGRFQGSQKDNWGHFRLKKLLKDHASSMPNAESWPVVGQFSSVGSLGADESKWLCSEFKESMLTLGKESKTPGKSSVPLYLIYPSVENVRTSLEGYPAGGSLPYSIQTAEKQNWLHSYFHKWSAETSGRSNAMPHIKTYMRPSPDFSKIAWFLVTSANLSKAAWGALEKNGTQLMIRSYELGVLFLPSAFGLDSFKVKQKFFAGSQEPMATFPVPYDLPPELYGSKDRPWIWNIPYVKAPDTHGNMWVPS

As for `CC(C)(C)c1cc(C=C(C#N)C#N)cc(C(C)(C)C)c1O`, the Potency result in assay [1], in assay [2] and in [3] was “inactive” throughout. In assay [4], the Potency was 2.31 µM (active). In addition, in assay [5], the activation was 0.125% (inactive). In addition, the result in assay [6] was inactive.

Regarding `C=CCN1C[C@@H](C)N([C@H](c2ccc(C(=O)N(CC)CC)cc2)c2cccc(OC)c2)C[C@@H]1C`, the Potency result in assay [1], in assay [7], in [3], in assay [4] and in assay [8] was “inactive” each time. In addition, the activation in assay [5] was 2.06% (inactive). Also, the viability change in [8] is 4.14%. Besides, the compound was classed as inactive in assay [6].

As for `CCCN(CCC)C1CCc2cccc(O)c2C1` (stereo unspecified), the Potency result in [1], in assay [2], in assay [7], in [3] and in assay [4] was “inactive” each time. Besides, the activation in assay [5] is 1.12% (inactive). Besides, in assay [6], the compound was classed as inactive.

With `C[Se]C[C@H](N)C(=O)O`, the Potency entry in [1], in [2], in assay [7] and in assay [3] was “inactive” each time. Besides, the activation in [5] is 0.188% (inactive). Moreover, the call in assay [6] was inactive.

In the case of `N#C/C(=C/c1ccc(O)c(O)c1)C(N)=S`, the Potency result in [1], in assay [7], in assay [4] and in [8] was “inactive” throughout. The Potency in [2] was 0.517 µM (active). The viability change in [8] was 0.144%. The result in assay [6] was inactive.

In the case of `CCCN1CC[C@@H]2c3cc(O)ccc3CC[C@@H]21`, the Potency entry in assay [1], in assay [2], in assay [3], in assay [4] and in [8] was “inactive” in each case. Further, the activation in assay [5] was -5.31% (inactive). For the same compound, the viability change in assay [8] was determined as 9.01%. Also, the compound was classed as inactive in [6].

For the compound `O=S1(=O)N(CCN2CC=C(c3c[nH]c4cc(F)ccc34)CC2)c2cccc3c2N1CCC3`, the Potency entry in assay [1], in assay [2] and in assay [3] was “inactive” in each case. In assay [5], the activation was 52.8% (active). Moreover, the Potency in [8] was 23.1 µM (active). Also, the viability change in assay [8] is -15.7%. Also, the compound was classed as inactive in assay [6].

For the compound `CN1CC[C@@]2(C)c3cc(O)ccc3N(C)C12` (stereo partly specified), the Potency entry in assay [1], in [7], in assay [3] and in assay [4] was “inactive” each time. Further, the activation in [5] is -0.188% (inactive). Also, in [6], the call was inactive.

For the compound `C[C@@H]1O[C@@H](O[C@H]2C[C@@H](O)[C@]3(CO)[C@@H]4C(CC[C@]3(O)C2)[C@@]2(O)CC[C@H]([C@@H]3COC(=O)C3)[C@@]2(C)C[C@H]4O)[C@H](O)[C@H](O)[C@H]1O` (stereo partly specified), the Potency entry in assay [1], in assay [2], in assay [7] and in assay [3] was “inactive” throughout. Further, the Potency in [4] is 2.06 µM (active). In assay [6], the outcome was inactive.

In the case of `N=C(N)c1ccc(CS(=O)(=O)F)cc1`, the Potency result in assay [1], in [2], in assay [7], in [3], in assay [4] and in assay [8] was “inactive” in each case. Besides, the viability change in assay [8] is -1.04%. Moreover, the call in [6] was inactive.

Regarding `NC(=O)c1ccc(OCC(O)CN2CC=C(c3ccc(F)cc3)CC2)cc1` (stereo unspecified), the Potency entry in assay [1], in assay [2], in assay [3], in assay [4] and in [8] was “inactive” in each case. Besides, the activation in assay [5] is 4.62% (inactive). Moreover, the viability change in assay [8] is 16.7%. Moreover, the call in assay [6] was inactive.

For `O=C(O)c1cc[c]([Hg][Cl])cc1`, the Potency entry in assay [2], in [7], in [3] and in assay [8] was “inactive” throughout. In addition, in assay [9], the Potency is 56.2 µM (active). The activation in assay [5] was 1.5% (inactive). The viability change in [8] is -2.02%. Further, in [6], the outcome was inactive.

As to `COc1ccc2c(c1O)-c1cccc3c1[C@@H](C2)N(C)CC3`, the Potency entry in assay [2], in assay [3] and in assay [8] was “inactive” each time. The Potency in assay [7] was 10 µM (active). In addition, in [8], the viability change was -4.97%. Further, the outcome in [6] was inactive.

Take `C[N+]1(C)CCOC(O)(c2ccc(-c3ccc(C4(O)C[N+](C)(C)CCO4)cc3)cc2)C1` (stereo unspecified): the Potency entry in assay [2], in assay [7], in assay [3] and in assay [4] was “inactive” in each case. For the same compound, in [5], the activation was 1.19% (inactive). Besides, the compound was called inactive in assay [6].

For `Cc1o[nH]c(=O)c1CC(N)C(=O)O` (stereo unspecified), the Potency result in [2], in assay [7], in assay [3], in assay [4] and in assay [8] was “inactive” each time. The viability change in assay [8] was 2.81%. For the same compound, in [6], the compound was classed as inactive.

`C[N+](C)(C)CCOC(=O)CBr`: the Potency entry in [2], in [7], in assay [3], in assay [4] and in assay [8] was “inactive” in each case. In addition, in [5], the activation was 1.06% (inactive). The viability change in assay [8] was -12.9%. Besides, the result in assay [6] was inactive.

As to `O=c1c2ccccc2[se]n1-c1ccccc1`, the Potency result in assay [2], in assay [7], in [3] and in [8] was “inactive” each time. In [10], the Potency was 11.2 µM (active). In addition, the activation in assay [5] was 3.06% (inactive). The viability change in assay [8] is 3.13%. For the same compound, the result in assay [6] was inactive.

Take `NCCCP(=O)(O)O`: the Potency result in assay [2], in assay [7], in assay [3], in assay [4] and in assay [8] was “inactive” in each case. Further, the activation in assay [5] was 0.562% (inactive). Besides, the viability change in assay [8] was found to be 0.331%. In assay [6], the compound was classed as inactive.

In the case of `NC(N)=Nc1ccc2[nH]c3c(c2c1)C[C@@]1(O)[C@H]2Cc4ccc(O)c5c4[C@@]1(CCN2CC1CC1)[C@H]3O5`, the Potency result in assay [2], in assay [7] and in [3] was “inactive” each time. Also, the activation in assay [5] was 0.188% (inactive). In addition, in assay [6], the outcome was inactive.

In the case of `NC(C(=O)O)c1cc(=O)[nH]o1` (stereo unspecified), the Potency entry in assay [2], in [7], in assay [3], in [4] and in [8] was “inactive” each time. Moreover, the activation in assay [5] is 0.688% (inactive). For the same compound, in assay [8], the viability change is -7.19%. Also, the outcome in assay [6] was inactive.

Take `COC(=O)N1CCN(C(=O)Cc2ccc(Cl)c(Cl)c2)C(CN2CCCC2)C1` (stereo unspecified): the Potency result in assay [2], in assay [7], in [3], in [4] and in assay [8] was “inactive” each time. Also, the activation in assay [5] is 0.875% (inactive). Besides, the viability change in assay [8] was 0.492%. Besides, the call in assay [6] was inactive.

Consider `CN(N=O)c1ccc(O)c(O)c1`, for which the Potency entry in assay [2], in [7], in assay [3], in assay [4] and in [8] was “inactive” in each case. Further, in assay [5], the activation is -0.438% (inactive). Moreover, the viability change in assay [8] was 0.531%. For the same compound, the compound was classed as inactive in [6].

Take `CC(N)Cc1c[nH]c2ccc(OCc3cccs3)cc12` (stereo unspecified): the Potency entry in assay [2], in assay [7], in [3], in assay [4] and in [8] was “inactive” in each case. Besides, in [5], the activation was 3.5% (inactive). In addition, in assay [8], the viability change was -4.81%. The result in assay [6] was inactive.

For the compound `C=CCN1CC[C@]23c4c5ccc(O)c4O[C@@H]2/C(=N/N=C2\CC[C@@]4(O)C6Cc7ccc(O)c8c7[C@@]4(CCN6CC=C)[C@@H]2O8)CC[C@@]3(O)C1C5`, the Potency result in assay [2], in [7], in assay [3] and in assay [8] was “inactive” in each case. Further, in assay [5], the activation is 2.38% (inactive). The viability change in assay [8] is -1.45%. For the same compound, in assay [6], the outcome was inactive.

With `C[C@H](N)CN1CCc2ccc(Br)cc21`, the Potency result in assay [2], in assay [7], in [3], in assay [4] and in [8] was “inactive” in each case. Further, the activation in assay [5] was 0.625% (inactive). For the same compound, in assay [8], the viability change was -2.43%. In assay [6], the compound was called inactive.

For the compound `Cc1c2ccncc2c(C)c2c1[nH]c1ccccc12`, the Potency result in assay [2], in [7] and in [3] was “inactive” throughout. Further, the Potency in assay [4] is 16.4 µM (active). The activation in assay [5] is 28.2% (inactive). Further, in assay [6], the result was inactive.

(Values after PubChem BioAssay (NCATS).)
